Pf growth 96h: Primary qHTS for delayed death inhibitors of the malarial parasite plastid, 96 hour incubation | 320,000 tested, 6.9% active | P. falciparum luciferase reporter growth, 96 h | Potency, µM (top dose mostly 28.7 µM), for the others: top-dose activity change, negative = inhibition, most hits filed as inhibitors; active means well fitted inhibition curve with a large enough effect; inconclusive means small, poorly fitted or top-dose-only effect, or another doubt; inactive means no such curve, though single readings can be large or run the other way; further: potency means the concentration at half of the fitted maximal effect; on the % scale 0 is the no-effect control and ±100 the full control effect
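P. falciparum expressing integrated firefly luciferase, in erythrocytes at 2% hematocrit, 0.05% parasitemia, incubated with compounds 96 h at 37 C, 5% CO2. Growth inhibition read as loss of luminescence; two-generation exposure targets delayed-death apicoplast inhibitors.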
Shiga inhibitor: A qHTS for Small Molecule Inhibitors of Shiga Toxin. Vero cells, Shiga toxin protein synthesis inhibition reporter. inhibition, % at 38.7 µM. 290,000 tested, 9.2% active. AID 2315, 2010; in the data active means inhibition mostly above about 28%, no sharp cut-off; inactive means mostly below about 43%; further: 0% is about no effect
SARS PLP yeast: qHTS of Yeast-based Assay for SARS-CoV PLP. S. cerevisiae expressing SARS-CoV PLpro, growth rescue. Potency, µM (highest dose often 32.9 µM), for inactives: top-dose activity, positive = growth rescue, usual class: activators. 330,000 tested, 0.19% active. AID 485353, 2010; further: potency means the concentration at half of the fitted maximal effect; 0% is about no effect; nearly all actives have a fitted effect of over 55% in size
CHX counter: Cycloheximide Counterscreen for Small Molecule Inhibitors of Shiga Toxin | cell reporter, cycloheximide protein synthesis inhibition counterscreen | max response, % | 300,000 tested, 12% active; in the data active means max response mostly above about 13%, no sharp cut-off; inactive means mostly below about 14%; further: read at 38.3 µM for the half of the compounds with a filed dose; 0% is about no effect
Pf growth 48h: Primary qHTS for delayed death inhibitors of the malarial parasite plastid, 48 hour incubation; P. falciparum luciferase growth in erythrocytes, 48 h; Potency, µM (top dose mostly 28.7 µM), for inactives: at the top dose activity change, negative = inhibition, most hits filed as inhibitors; 310,000 tested, 5.9% active; active means well fitted inhibition curve with a large enough effect; inconclusive means small, poorly fitted or top-dose-only effect, or another doubt; inactive means no such curve, though single readings can be large or run the other way; further: potency means the concentration at half of the fitted maximal effect; on the % scale 0 is the no-effect control and ±100 the full control effect
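A one-generation exposure of luciferase-tagged malaria parasites in RPMI 1640/Albumax erythrocyte culture, 37 C and 5% CO2. Inhibition is inferred from decreased luminescence after adding detection reagent.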
NS1 function inh: qHTS Assay for Inhibitors of Influenza NS1 Protein Function; Potency, µM (series often up to 46.1 µM), without a hit: top-dose activity, positive = more growth; 270,000 tested, 0.4% active; AID 2326, 2010; further: potency means the concentration at half of the fitted maximal effect; actives are rising curves; nearly all actives have a fitted effect of over 50% in size
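Compounds were scored for reversing the slow growth caused by influenza A NS1 in S. cerevisiae, measured by optical density at 600 nm. Assay medium contained 2% galactose at pH 6.0; NS1-free yeast of the same strain were the positive control.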
An asterisk follows results filed as active; ? = inconclusive; . = no result given; ! = not active in a repeat. Hits are enriched below; roughly 21% of the tested compounds scored in any of these assays. Unless noted, the call rests on the fitted dose curve.

SMILES	Pf growth 96h	Shiga inhibitor	SARS PLP yeast	CHX counter	Pf growth 48h	NS1 function inh
O=C1CSC(c2ccccc2)N1c1cccnc1 (configuration not stated)	-13.1%	-13.9	-0.5%	-3.0	2.2%	3.7%
COc1ccc(-c2nc3nc(N)nn3cc2C)cc1F	?	-1.7	-0.7%	0.9	40.1%	-3.4%
COc1ccc(-c2csc(NC(=O)COC(=O)c3ccco3)n2)cc1	258.6%	42.7*	11.8%	49.5*	136.8%	10.2%
COc1ccc(-c2cc(=O)oc3cc(OC(C)C(=O)NC4CC4)ccc23)cc1 (configuration not stated)	2.94µM*	9.0	4.0%	-2.0	?	-2.0%
COCn1ccnc1C(O)(c1ccc(OC)cc1)c1ccc(OC)cc1	11.9%	-3.4	-7.3%	-0.8	6.4%	1.7%
C=C(C)CN(CC)c1nc(N)c2c(N)nc3c(c2c1C#N)CC(=O)N3C12CC3CC(CC(C3)C1)C2	0.928µM*	-6.0	-3.2%	-2.7	.	13.4%
CCOc1ccc(NC(=O)c2ccc3c(SCC(=O)O)c4c(nc3c2)CCCC4)cc1	0.0%	-15.8	-3.5%	4.6	-12.6%	.
COc1ccc(/C=C(\CC(=O)O)c2nc3ccccc3o2)cc1	134.7%	107.5*	-13.1%	38.8*	213.6%	.
Cc1cccc(NC(=O)c2ccc3nc(N4CCOCC4)sc3c2)c1C	?	15.9*	8.1%	9.6	?	10.1%
COc1ccccc1C(=O)NCCC(=O)N1CCN(S(=O)(=O)c2cccc(Cl)c2)CC1	?	.	0.9%	.	?	.
CC1=NN(c2nc(-c3ccccc3)cs2)C(=O)C1	70.4%	23.9	0.6%	16.0*	?	23.0%
CCN1C(=O)C(CC(=O)Nc2ccc(F)cc2)N(CCCN2CCN(c3ccc(F)cc3)CC2)C1=S (configuration not stated)	?	-8.3	2.0%	-6.1	?	.
COc1ccc(/C=C/C(=O)OCC(=O)Nc2cccc(S(=O)(=O)NC3=NCCCCC3)c2)cc1	.	.	-12.4%	.	.	.
Cc1nc(Cl)sc1C(=O)Nc1cc(F)cc(F)c1	?	-1.8	-14.1%	1.3	0.3%	-24.0%
CCCCCCCCCCOC(=O)Cn1c(COc2ccc(OC)cc2)[n+](C)c2ccccc21	4.65µM*!	-1.9	-6.1%	13.8	4.15µM*	-52.0%
C=CCn1c(SCC(=O)NCCOC)nnc1-c1cc2c(s1)CCC(CC)C2 (configuration not stated)	-21.9%	-70.0	11.4%	14.6*	-15.6%	-6.8%
O=C(NCC1CCCCC1)c1ccc(F)cc1Cl	?	89.0*	1.7%	57.0*	58.3%	-13.0%
CN(C)c1nc(C(=O)O)nc(N2CCOCC2)n1	16.0%	11.4	-0.9%	-2.7	13.2%	-0.2%
COC(=O)c1sc(NC(=S)NC(=O)c2ccc(F)cc2)nc1C	?	48.2	0.0%	17.9	37.6%	.
O=C(Nc1ccccc1Cl)c1ccc2nc(N3CCOCC3)sc2c1	?	19.3	-1.1%	11.1*	26.0%	4.5%
CCOc1ccc(NC(=O)Nc2nc3ccc(S(C)(=O)=O)cc3s2)cc1	?	-10.8	1.7%	-2.0	-59.4%	4.5%
O=C(O)c1ccc(-n2cc(C(=O)c3ccccc3O)cn2)cc1	85.9%	30.3	0.7%	28.9*	91.7%	-1.0%
COc1ccccc1C(=O)N/C(=N/c1nc(C)cc(C)n1)Nc1ccccc1	6.9%	15.5	0.6%	12.5*	0.0%	-7.3%
CCOC(=O)c1[nH]c2cc(OC)c(OC)cc2c1NC(=O)CN1CCN(c2ccc(OC)cc2)C(C)C1 (configuration not stated)	.	28.9	-27.3%	17.1	9.28µM*	-46.7%
O=C(Nc1cccc2ccccc12)OCc1cncs1	63.5%	32.1*	-2.7%	24.2*	36.7%	-4.3%
COc1ccc(NC(=O)CSc2nccn2Cc2ccccc2)cc1	-15.7%	163.7*	8.5%	53.3*	-11.8%	-4.5%
O=c1c2ccccc2c(C=NCCCN2CCOCC2)c(O)n1Cc1ccccc1	-12.2%	-18.6	2.9%	-3.5	10.4µM*	-12.3%
Cc1cccc(NC(=O)c2ccc3nccnc3c2)c1C	-3.0%	26.8	-3.0%	-2.7	15.5%	3.6%
CCOc1ccc(S(=O)(=O)N2CCCC(C(=O)NC3CC3)C2)cc1Cl (configuration not stated)	0.1%	.	2.6%	.	?	.
O=C(CCl)N(CCc1ccccc1)CCc1ccccc1	?	-3.1	-17.9%	19.4	11.7µM*	-22.1%
